Test results reported in ChEMBL document CHEMBL3988442, “University of Dundee, Small-Polar-MMV Screening Library” (2021).
The whole screen tested about 48,000 compounds, of which about 13,000 (27%) showed an effect of 50% or more. Some of the results follow.

tested on: Wolbachia pipientis; test: Anti-Wolbachia Cell-Based Screen; format: functional; design: scale not given: in the data most compounds retested in dose-response had high values; conditions: 5 µM

SMILES | Percent Effect [%]
Nc1cc(C(=O)N2CCC3(CC2)Nc2ccccc2NC3=O)ccn1 | 3.743
CC(C)CNC(=O)c1cn(C(C)C)cc2c(=O)[nH]nc1-2 | 135.5
Cc1cc(C)n(-c2cncc(NCCNC(=O)C(C)C)n2)n1 | 1.534
CCn1nccc1CNC(=O)C1CC1 | 8.516
CNC(=O)[C@@H](c1ccccc1)N1CCC[C@H]1C(=O)NC1CCCCC1.Cl | 13.78
C[C@@H]1CN(c2ccc(Cl)cn2)C[C@]1(C)O | 110.4
Cc1cc(-c2ccc(C(C)N3CCOCC3)cc2)cnc1N (stereo unspecified) | 25.58
COc1cccc(-c2csc(Cn3ccc(=O)[nH]c3=O)n2)c1 | -10.2
Cc1nc[nH]c1C(=O)N1CCC2(CN(C)C(=O)O2)C1 (stereo unspecified) | -7.833
CCn1ccnc1C1CCCN(C(=O)c2sc(C)nc2C)C1 (stereo unspecified) | -9.404
CCCc1noc(CCC(=O)N2CCCC2Cn2cc(C)cn2)n1 (stereo unspecified) | 127.2
Cc1sc2ncc(-c3ccnc(NC4CCN(C)CC4)n3)c(=O)n2c1C | 102.6
O=C(O)c1ccc2c(c1)C1(CCCCC1)CN2C(=O)c1cccs1 | -9.46
COc1ccc(S(=O)(=O)N2CCOC[C@H](Oc3cnccn3)C2)cc1 | -5.156
CC(C)c1ncc2c(n1)CN(Cc1nc(-c3ccccn3)no1)CC2 | 114.4
O=C(c1ccc(Cl)cc1)N1CCc2nc(C(=O)N3CCCC3)sc2CC1 | 0.273
CN(C)C(=O)N1Cc2nnn(CC3CC3)c2C(COCC2CC2)C1 (stereo unspecified) | 117.2
Cc1cc(NC(C)C(=O)NCc2ccccc2)nc(-c2ccncc2)n1 (stereo unspecified) | 6.15
N[C@@H]1CC[C@H](C(=O)NCCc2nc(-c3ccccc3)cs2)C1 | 11.72

SMILES | Percent Effect [%]
Cc1ccccc1-n1cnc(Cl)c1C(=O)O | 65.1
Cc1csc(CN(C)S(=O)(=O)c2ccc(C)c(N(C)C)c2)n1 | 11.95
Cc1cc(C)c(CNC(=O)NCCc2cccnc2)c(=O)[nH]1 | -5.274
Cc1noc(-c2ccc(N3CCCC(C(=O)N4CCSCC4)C3)nc2)n1 (stereo unspecified) | -16.11
CC(C)c1nc(CN(C)C2CCCN(c3cccnn3)C2)no1 (stereo unspecified) | 109.3
O=C(NC1CC1)[C@H]1CC[C@@H]2[C@@H](CCN2CCOCc2ccccc2)O1.O=C(O)C(F)(F)F | 6.133
O=C1CN(C(=O)c2ccc(Cl)cc2)CC(O)CN1Cc1cccs1 (stereo unspecified) | 98.52
CSc1ncccc1C(=O)N1C[C@H]2CC[C@@H]1CN(c1ncccn1)C2 | -10.71
Cc1ccccc1C(=O)N1C[C@@H]2CCN(c3cccnc3)C[C@@H]2C1.O=C(O)C(F)(F)F | 9.875
CNC(=O)[C@@H]1CC[C@@H]2[C@@H](CCN2Cc2cn(C)c3ccccc23)O1.O=C(O)C(F)(F)F | 12.94
Cc1ccc(CNCC2Cn3nncc3CO2)s1 (stereo unspecified) | 98.39
CCC1CCCCN1Cc1nc2c(cnn2C)c(=O)[nH]1 (stereo unspecified) | 107.5
Cc1cc(S(=O)(=O)Nc2cccc(-n3cccc3)c2)sc1C(=O)O | -5.79
CN1C(=O)CC2(CCN(S(=O)(=O)N(C)C)CC2)c2ccccc21 | -6.476
N#Cc1ccc(SCCOCCO)c(F)c1 | -11.88
CN(C)C[C@@H]1[C@H]2CN(C(=O)c3cc(=O)[nH]c4ccc(F)cc34)C[C@@H]12 | -6.499
CO[C@H]1COCCN(C(=O)c2ccc(C(F)(F)F)cc2)C1 | -0.5949
Cc1ncc(CC(=O)N2CCCC(COc3ccc(F)cc3)C2)c(=O)[nH]1 (stereo unspecified) | 33.2
Cc1ccc(CC(=O)Nc2ccc(CS(C)(=O)=O)c(F)c2)cc1 | -3.383

SMILES | Percent Effect [%]
O=C(NC1CC1)C1CCc2nnc(C3CC3)n21 (stereo unspecified) | 105.6
CCc1csc(C2CCCN(C(=O)c3ccccn3)C2)n1 (stereo unspecified) | 106.7
COc1cc(N2C[C@@H]3COC[C@]3(C(=O)NCc3ccccn3)C2)ncn1 | -14.4
CN(Cc1cncnc1)[C@@H]1CN(C(=O)c2ccco2)[C@@H]2CCCO[C@H]12.O=C(O)C(F)(F)F | 99.89
O=C(O)C(F)(F)F.O=C1NCC[C@]12CN(Cc1nccs1)C[C@H]2c1ccccc1 | -4.824
O=C(O)C(F)(F)F.O=C(c1cccnc1)N1CCCC2(CCN(c3ccsc3)C2=O)C1 (stereo unspecified) | 9.95
COCCCNS(=O)(=O)c1cc(Br)sc1C | 2.901
CC1(c2ccccc2)CCCN(Cc2nnc(-c3cccnc3)o2)C1 (stereo unspecified) | -17.9
CNC(=O)C1(N2CCC[C@H]2C(=O)NC2CC2)CCCCC1.Cl | -3.847
CCn1cc(NC(=O)NCC(c2cccs2)N(C)C)cn1 (stereo unspecified) | -11.74
Cc1nn(CCC#N)c(C)c1CCC(=O)N(C(C)C)C1CC1 | -0.4171
O=C(C1CC1)N1CCC2(CCN(Cc3cccc(F)c3)CC2)CC1.O=C(O)C(F)(F)F | 10.09
Cc1n[nH]cc1CNC1CCN(c2cccc(C(F)(F)F)c2)CC1 | -2.63
CCC(=O)Nc1cc(Br)cnc1OCC(F)(F)F | -13.83
CCOc1ccc(C(=O)NCc2ccnc(N3CCCC3)c2)cn1 | -6.067
CC(C)C(C)(O)CNc1cccc(F)c1C#N (stereo unspecified) | 29.17
Cn1cc(CN2CCc3ncnc(C4CCOC4)c3CC2)cn1 (stereo unspecified) | 2.928
CC(=O)N1CCCN(C(=O)NCc2cc[nH]n2)CC1 | -2.345
